Screens (PubChem BioAssay)
Mtb bLac sens = beta-lactam sensitization of Mtb H37Rv; M. tuberculosis H37Rv growth with meropenem, percent inhibition; inhibition, % at 25 µM; 330,000 compounds, 0.27% hits; call rule not given here;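 also: growth measured after seven days incubation then overnight dye step; 0% = bacteria only wells and 100% = bacteria with antibiotic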
GDH-TPI counter-1 = GDH-TPI coupled enzyme inhibition counter-screen; inhibition, % at 4.8 µM; AID 588335; GDH-TPI coupled enzyme counterscreen, NADH absorbance; 360,000 compounds, 1.2% hits; in the data active = inhibition above about 30%;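 also: 0% = DMSO wells and 100% = wells lacking the enzyme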
VHR inh abs = inhibitors of human VHR1 phosphatase (DUSP3). inhibition, % at 13.3 µM. 290,000 compounds, 0.52% hits. P51452. recombinant VHR phosphatase, pNPP absorbance; in the data active = inhibition above about 50%
Target sequence (P51452 whole entry, looked up): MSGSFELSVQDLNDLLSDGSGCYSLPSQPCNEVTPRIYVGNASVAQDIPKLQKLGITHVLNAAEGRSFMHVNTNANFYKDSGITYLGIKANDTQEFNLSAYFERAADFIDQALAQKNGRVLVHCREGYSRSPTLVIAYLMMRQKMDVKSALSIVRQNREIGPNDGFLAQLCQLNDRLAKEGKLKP
Mtb hypoxia inh = Mtb hypoxia fluorescent reporter inhibition; M. tuberculosis hypoxia-regulated fluorescent reporter, fluorescence; fluorescence inhibition, % (test concentration not listed); 300,000 compounds, 0.1% hits; in the data active = fluorescence inhibition mostly above about 23%, no sharp cut-off; inactive = mostly below about 17%
FBA Mtb inh = inhibitors of M. tuberculosis fructose-bisphosphate aldolase. P9WQA3. 360,000 compounds, 2.3% hits. inhibition, % at 1 µM. purified M. tuberculosis FBA, fluorescence read-out;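 also: 0% = vehicle and 100% = reference inhibitor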
Target sequence (P9WQA3 whole entry, looked up): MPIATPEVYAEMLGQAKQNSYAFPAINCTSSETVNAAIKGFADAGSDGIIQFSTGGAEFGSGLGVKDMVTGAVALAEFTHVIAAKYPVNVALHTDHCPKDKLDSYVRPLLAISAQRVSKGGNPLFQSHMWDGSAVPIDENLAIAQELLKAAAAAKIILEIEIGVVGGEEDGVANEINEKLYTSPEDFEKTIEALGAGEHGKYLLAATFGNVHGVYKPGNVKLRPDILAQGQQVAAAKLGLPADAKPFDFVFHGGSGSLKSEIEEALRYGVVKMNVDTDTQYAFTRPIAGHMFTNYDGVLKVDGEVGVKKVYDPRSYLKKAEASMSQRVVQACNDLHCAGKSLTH
Mtb FBA confirm = Mtb FBA inhibition, confirmed | shares compounds with FBA Mtb inh | purified M. tuberculosis FBA, fluorescence read-out | inhibition, % at 1 µM | 5,600 compounds, 78% hits | AID 651616;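 also: 0% = vehicle wells and 100% = reference inhibitor wells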
GDH-TPI counter-2 = GDH-TPI inhibition counter-screen for FBA inhibitors. shares compounds with FBA Mtb inh. GDH-TPI coupled enzyme counterscreen, fluorescence. inhibition, % at 1 µM. 5,600 compounds, 81% hits. AID 652141; in the data active = inhibition above about 10%
Numbers without * were called inactive; . = no result shown; + = active, no number. Compounds with a hit are over-represented: about 3.6% of the library has one in this group of screens. Rule as the data show it, unless noted: active = inhibition above about 27%; inactive = the rest.

SMILES | Mtb bLac sens | GDH-TPI counter-1 | VHR inh abs | Mtb hypoxia inh | FBA Mtb inh | Mtb FBA confirm | GDH-TPI counter-2
O=[N+]([O-])c1ccc(C=Nn2c(CO)nc3ccccc32)s1 | . | . | . | 21 | . | . | .
O=C(Cn1cncn1)NN=Cc1cc([N+](=O)[O-])ccc1O | . | . | . | 12 | . | . | .
Cc1c(OC(C)C(=O)O)ccc2c(-c3ccccc3)cc(=O)oc12 (stereo not given) | -2 | 19 | -5 | 11 | 35* | 55* | 39*
CCOc1cc(C=NNc2nc(N3CCCCC3)nc(N3CCCCC3)n2)ccc1OC(=O)c1ccco1 | . | . | . | 9 | . | . | .
O=c1c(=Cc2ccc(O)cc2)sc2n1C(c1ccccc1)C(c1ccccc1)=NN=2 (stereo not given) | . | . | . | -1 | . | . | .
O=C(Nc1ncc(Cc2ccccc2)s1)C1=NCCN1 | 96 | 9 | 18 | 13 | 65* | 93* | 77*
CC(=O)Oc1ccc2c(C)c(CC(=O)N3CCN(C(=O)C4COc5ccccc5O4)CC3)c(=O)oc2c1C (stereo not given) | 5 | 2 | 8 | 1 | 44* | 3 | -3
O=C1NC(Cc2ccccc2)CO1 (stereo not given) | . | . | . | 12 | . | . | .
COc1cccc(COc2ccc3c(C)c(Cc4ccccc4)c(=O)oc3c2)c1 | 11 | 24 | . | . | 3 | . | .
CCCn1nc(NC(=O)C2CCCO2)c2cc3cccc(C)c3nc21 (stereo not given) | 1 | 15 | 19 | -7 | 37* | 179* | 149*
CCCCN(CC)CCCNC(=O)c1cc2cc3ccc(C)cc3nc2o1 | -5 | 35* | 24 | 13 | 95* | 78* | 70*
COc1cc2[nH]c3c(=O)n(CCN4CCCCC4)cnc3c2cc1OC | 2 | 24 | 53* | . | 41* | 107* | 92*
CON=C/C=C1/N(C)c2ccccc2C1(C)C | . | . | . | 1 | . | . | .
Cc1ccccc1NC(=O)c1cnc2ccccn2c1=O | 12 | 10 | 6 | 4 | 0 | . | .
CCCn1c(=NC(=O)c2ccncc2)c(C#N)cc2c(=O)n3cccc(C)c3nc21 | . | 0 | . | 8 | 7 | . | .
CCOc1ccc(C2C=C(c3ccc(F)cc3)Nc3ncnn32)cc1 (stereo not given) | 85 | 14 | 28 | 19 | 31* | 146* | 100*
CCOC(=O)C1=C(N)n2c(s/c(=C\c3cccnc3)c2=O)=C(C(=O)OCC)C1c1cccnc1 (stereo not given) | . | . | 57* | . | . | . | .
Cc1ccccc1/C=N/N=C1/NC(=O)CCS1 | -11 | 32* | 0 | . | 29* | 128* | 90*
O=C1C2C(C(=O)N1N=Cc1cc(Br)cc([N+](=O)[O-])c1O)C1C=CC2C12CC2 (stereo not given) | . | . | . | -6 | . | . | .
CCOC(=O)c1[nH]c2ccc(OC)cc2c1C(SCC(=O)O)c1ccc(C(F)(F)F)cc1 (stereo not given) | -8 | -1 | -10 | 14 | 55* | 132* | 85*
O=C(Nc1ccc2c(c1)OCO2)C1Cc2c(-c3ccncc3)ccnc2O1 (stereo not given) | . | 14 | . | . | 0 | . | .
COC(=O)NN=C(C)c1ccc(OC(F)F)cc1 | . | . | . | 17 | . | . | .
COc1cccc2c(=O)c(C/C=C(/C)Cl)c(C)[nH]c12 | 16 | 4 | 12 | -2 | 39* | 50* | 42*
CCOC(=O)C1CCc2c(ccc3ccccc23)N1CCC#N (stereo not given) | . | -1 | . | . | 56* | 2 | -4
Nc1nccnc1C(=O)OCC(=O)NC1CCCc2ccccc21 (stereo not given) | -5 | 5 | . | 10 | 95* | 110* | 97*
SMILES | Mtb bLac sens | GDH-TPI counter-1 | VHR inh abs | Mtb hypoxia inh | FBA Mtb inh | Mtb FBA confirm | GDH-TPI counter-2
OCc1ccc(-c2nn(Cc3ccccc3)c3ccccc23)o1 | 6 | 18 | . | 7 | 58* | 82* | 67*
Cc1cc(=O)oc2cc(OC(C(=O)O)c3ccccc3)ccc12 (stereo not given) | -1 | 24 | 2 | 7 | 17 | . | .
Cn1c(=O)c(=O)n(C)c2cc(S(=O)(=O)CCC(=O)Nc3cccc(C(F)(F)F)c3)ccc21 | 0 | 7 | -2 | 8 | -1 | . | .
CN1CCc2c1nc1ccccc1c2NC(=O)CN1CCCC1 | 1 | 7 | -8 | 0 | 26 | . | .
Cc1ccc2c(Cl)cc(Cl)c(OCC(=O)N3CCCC3)c2n1 | 2 | 0 | 37 | 7 | 4 | . | .
COC(=O)NN=C(C)c1ccc(OC(F)F)cc1OC(F)F | . | . | . | 11 | . | . | .
CCc1ccc(N2CC(C(=O)NN=Cc3cc([N+](=O)[O-])ccc3O)CC2=O)cc1 (stereo not given) | . | . | . | 6 | . | . | .
COc1ccc(-c2ccc(C(=O)NCC(C)C)c3occc23)c(C)c1 | . | 10 | . | . | 58* | 166* | 132*
O=c1c2c(nc3cc(-c4ccccc4)[nH]n13)CCC2 | 16 | 6 | 5 | . | 44* | 111* | 98*
Cc1cccn2c(=O)c3cc(C(=O)NCc4ccc(F)cc4)c(=N)n(CCCN4CCOCC4)c3nc12 | . | 9 | . | 14 | 80* | 81* | 82*
N#Cc1cccn1-c1nccc(-c2cccs2)n1 | 13 | 4 | 26 | 16 | -5 | . | .
O=C(Nc1ccc(N2CCOCC2)cc1)C1CCN(S(=O)(=O)c2cccc(C(F)(F)F)c2)CC1 | . | 15 | . | . | 1 | . | .
O=c1ccc(/C=C/c2ccccc2)nn1Cc1ccccc1 | 6 | 11 | 10 | . | 25 | . | .
COC(=O)c1ccc(C(=O)OC)c(NC(=O)CCC(=O)O)c1 | -2 | 18 | 17 | 3 | 28* | 33* | 23*
O=C1c2ccccc2NC(c2cccc(F)c2)N1Cc1ccccc1 (stereo not given) | 7 | 6 | 5 | -14 | 58* | 97* | 81*
CC(C)Cc1nc2oc3c(NCC(C)O)ncnc3c2c2c1CCCC2 (stereo not given) | 8 | -2 | -27 | 3 | 60* | + | +
O=c1oc(Nc2cccc(F)c2)nc2ccccc12 | 6 | -2 | 3 | 12 | 36* | 96* | 79*
Cc1nc2ccc(-c3nc4ccccc4[nH]3)cc2[nH]1 | -4 | -9 | 19 | . | 34* | 78* | 61*
CC(=NNC(=O)c1cc(O)ccc1O)c1cccc(NC(=O)c2cccc(Cl)c2)c1 | . | . | . | 7 | . | . | .
CN(C)c1ccc(C=NO)cc1 | . | . | . | 9 | . | . | .
O=C(OCC#CCSc1nnc(-c2ccccc2)o1)c1ccco1 | 99 | 2 | 10 | . | -3 | . | .
N=C1C(c2nc3ccccc3[nH]2)=C(O)CN1c1ccc(F)cc1 | . | 0 | 0 | 6 | 3 | . | .
CC(Oc1ccc2c3c(c(=O)oc2c1)CCCC3)C(=O)NCC(O)c1ccccc1 (stereo not given) | 2 | 19 | -3 | -9 | 50* | 165* | 117*
COc1ccc(S(=O)(=O)Nc2ccc3c(c2)C(=O)N(C(C)CO)CC(C)C(CN(C)C(=O)NC2CCCCC2)O3)cc1 (stereo not given) | . | . | . | 11 | . | . | .
